From PubChem BioAssay (Tox21)
Values joined by “and” are separate entries in the source; they are usually repeats but may differ in a detail not shown here. Equal values may be shown once. Inconclusive results are not listed. A call without a number means that no potency is given here. Some compounds were tested as several samples or in several runs, with calls that do not always agree. Active and inactive are the calls of the source. Calls come from the whole dose curve.

biological target: Acetylcholinesterase (Homo sapiens) (UniProt P22303); experiment: Acetylcholinesterase (AChE) small molecule antagonists: fluorescence cell-based qHTS assay (AID 1347398); details: SH-SY5Y cells; Potency: AChE activity; series mostly up to 115 µM; note: nearly all actives have a fitted effect of over 50% in size
Sequence (P22303 whole entry, looked up): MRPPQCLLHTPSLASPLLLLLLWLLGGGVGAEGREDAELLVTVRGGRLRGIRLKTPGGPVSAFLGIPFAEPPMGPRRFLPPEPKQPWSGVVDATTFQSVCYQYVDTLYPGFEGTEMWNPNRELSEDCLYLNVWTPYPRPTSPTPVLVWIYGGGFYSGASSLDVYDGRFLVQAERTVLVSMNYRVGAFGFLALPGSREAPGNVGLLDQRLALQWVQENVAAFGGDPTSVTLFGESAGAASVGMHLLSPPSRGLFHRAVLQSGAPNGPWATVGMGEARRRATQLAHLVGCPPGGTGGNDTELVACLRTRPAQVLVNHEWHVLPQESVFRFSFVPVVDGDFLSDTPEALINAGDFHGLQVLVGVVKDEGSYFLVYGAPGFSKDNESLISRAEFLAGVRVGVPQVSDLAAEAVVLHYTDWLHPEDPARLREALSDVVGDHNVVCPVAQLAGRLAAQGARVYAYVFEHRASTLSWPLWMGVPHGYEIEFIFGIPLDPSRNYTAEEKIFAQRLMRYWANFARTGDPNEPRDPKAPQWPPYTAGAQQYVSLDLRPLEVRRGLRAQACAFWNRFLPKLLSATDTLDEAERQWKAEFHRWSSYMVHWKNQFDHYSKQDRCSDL
Text: National Center for Advancing Translational Sciences [NCATS]
Division of Preclinical Innovation [DPI]
U.S. Environmental Protection Agency [EPA]
National Institutes of Environmental Health Sciences [NIEHS]
National Toxicology Program [NTP]
U.S. Food and Drug Administration [FDA]
Acetylcholinesterase (AChE) is the primary cholinesterase in the body that hydrolyzes a key neurotransmitter, acetylcholine. Inhibition of AChE activity can lead to neurotoxicity. Known inhibitors of AChE include organophosphorous pesticides (OP), chemical warfare agents, drugs, and various phytochemicals.
A homogenous cell-based assay using Amplitetrade mark Fluorimetric Acetylcholinesterase Assay Kit *Green Fluorescence* (AAT Bioquest, Sunnyvale, CA) was used to evaluate the chemicals in the Tox21 10K library that inhibit AChE activity. The assay uses Thiolite Green to quantify the thiocholine produced from the hydrolysis of acetylthiocholine by AChE from the SH-SY5Y cells. AChE can hydrolyze acetylthiocholine to create thiocholine. Thiolite Green is fluorescent when reacting with thiocholine. It has spectral properties similar to those of fluorescein. The fluorescence intensity of Thiolite Green is used to measure AChE activity. Its signal can be easily read by a fluorescence microplate reader at Ex/Em = 490/520 nm.
Tox21 Assay Protocol Summary:
For cell-based AChE assay, 2,000 SH-SY5Y cells in 4 uL/well were dispensed into black, clear-bottom 1536-well plates using a Multidrop Combi (Thermo Scientific) dispenser. The assay plates were incubated overnight at 37 C to allow cells to attach to the wells, followed by the transfer of 23 nL compound or DMSO (vehicle control) by a Pintool station (Wako Automation, CA). The plates were incubated for 30 min at 37 C and 5% CO2, followed by the addition of 4 uL of detection cocktail solution (ThioliteGreen, acetylthiocholine) into each well using Flying Reagent Dispenser (Beckman Coulter, CA) and then following 40 min incubation at room temperature. Fluorescent intensity (Ex/Em = 490/520 nm) was measured using an Envision plate reader (PerkinElmer, MA).
Potency is the fitted concentration of half-maximal effect.

Q: `Cc1ccc(O)c(C)c1` was tested. Which Potency did it give?
A: inactive

Q: For `COc1nc(NC(C)C)nc(NC(C)C)n1`, which Potency is on record?
A: inactive

Q: Which Potency does the source give for `Clc1cnc(Oc2ccc(Oc3ncc(Cl)cc3Cl)cc2)c(Cl)c1` here?
A: inactive

Q: `O=[N+]([O-])c1cc([As](=O)(O)O)ccc1O` was tested. Which Potency did it give?
A: inactive

Q: For `N#Cc1cccc(C#N)c1`, which Potency is on record?
A: inactive

Q: Which Potency does the source give for `O=[N+]([O-])c1ccc(Cl)cc1` here?
A: inactive

Q: Which Potency does the source give for `CC12CC1(C)C(=O)N(c1cc(Cl)cc(Cl)c1)C2=O` (stereo not given) here?
A: inactive

Q: Which Potency does the source give for `N#Cc1ccccn1` here?
A: inactive

Q: Which Potency does the source give for `COC(C)(C)CCCC(C)C/C=C/C(C)=C/C(=O)OC(C)C` (stereo not given) here?
A: inactive

Q: For `Cc1ccc(N=C=O)cc1N=C=O`, which Potency is on record?
A: inactive

Q: For `CN(C)C(=O)Nc1cccc(C(F)(F)F)c1`, which Potency is on record?
A: inactive

Q: With `CCCOC(=O)c1ccccc1C(=O)OCCC` as the molecule, how does the Potency read?
A: inactive

Q: Which Potency does the source give for `[N-]=[N+]=CC(=O)OC[C@H](N)C(=O)O` here?
A: inactive

Q: With `Cl/C=C/Cl` as the molecule, how does the Potency read?
A: inactive

Q: How did the Potency turn out when `c1ccc2c(c1)CCCC2` was run?
A: inactive

Q: Which Potency does the source give for `C/C=C/c1ccc2c(c1)OCO2` here?
A: inactive

Q: `CCSC(=O)N1CCCCCC1` was tested. Which Potency did it give?
A: inactive

Q: Which Potency does the source give for `N#CN=C(N)N` here?
A: inactive

Q: With `Cc1cccc(N)c1` as the molecule, how does the Potency read?
A: inactive

Q: With `Nc1cc(Cl)cc(Cl)c1` as the molecule, how does the Potency read?
A: inactive

Q: How did the Potency turn out when `CNC(=O)O/N=C(\SC)C(=O)N(C)C` was run?
A: 489 nM (active) and 632 nM (active)

Q: How did the Potency turn out when `COS(=O)(=O)OC` was run?
A: inactive

Q: How did the Potency turn out when `CC[N+](=O)[O-]` was run?
A: inactive

Q: Which Potency does the source give for `C[C@]12CC[C@H](O)CC1=CC[C@@H]1[C@@H]2CC[C@]2(C)C(=O)CC[C@@H]12` here?
A: inactive

Q: For `CC(C)(C)C(=O)CCl`, which Potency is on record?
A: inactive

Q: With `CNCC(O)c1ccc(O)cc1` (stereo not given) as the molecule, how does the Potency read?
A: inactive

Q: With `CC(=O)/C=C/c1ccccc1` as the molecule, how does the Potency read?
A: inactive

Q: With `O=S(=O)(O)OOS(=O)(=O)O` as the molecule, how does the Potency read?
A: inactive

Q: How did the Potency turn out when `C=CC(=O)OCCCCCC(C)C` was run?
A: inactive

Q: Which Potency does the source give for `Nc1ccc([As](=O)(O)O)cc1` here?
A: inactive

Q: How did the Potency turn out when `Nc1cccc(Cl)c1` was run?
A: inactive

Q: Which Potency does the source give for `O=C/C=C/c1ccccc1` here?
A: inactive and 36 µM (active)

Q: For `CN(C)CCC#N`, which Potency is on record?
A: inactive

Q: Which Potency does the source give for `CC(C)CCCCCCOC(=O)c1ccccc1C(=O)OCCCCCCC(C)C` here?
A: inactive

Q: `OCC(O)CCl` (stereo not given) was tested. Which Potency did it give?
A: inactive

Q: For `CN(C)C(=O)C(c1ccccc1)c1ccccc1`, which Potency is on record?
A: inactive

Q: How did the Potency turn out when `Sc1ccccc1` was run?
A: inactive

Q: `ClC(Cl)c1ccccc1` was tested. Which Potency did it give?
A: inactive

Q: `CNC(=O)O/N=C/C(C)(C)S(C)=O` (stereo not given) was tested. Which Potency did it give?
A: 57.2 nM (active) and 35.4 nM (active)

Q: For `CN(C)NC(=O)CCC(=O)O`, which Potency is on record?
A: inactive
